HTR5A ag: HTR5A agonism, opioid heterodimer counter-screen; HTR5A agonist assay, luminescence, cell-based; P47898; 340,000 tested, 0.61% active; activation, % at 9.3 µM; in the data active = activation mostly above about 9.5%, no sharp cut-off; inactive = mostly below about 7.6%;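 also: 0% = cells with vehicle only and 100% = reference agonist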
Target sequence (P47898 whole entry, looked up): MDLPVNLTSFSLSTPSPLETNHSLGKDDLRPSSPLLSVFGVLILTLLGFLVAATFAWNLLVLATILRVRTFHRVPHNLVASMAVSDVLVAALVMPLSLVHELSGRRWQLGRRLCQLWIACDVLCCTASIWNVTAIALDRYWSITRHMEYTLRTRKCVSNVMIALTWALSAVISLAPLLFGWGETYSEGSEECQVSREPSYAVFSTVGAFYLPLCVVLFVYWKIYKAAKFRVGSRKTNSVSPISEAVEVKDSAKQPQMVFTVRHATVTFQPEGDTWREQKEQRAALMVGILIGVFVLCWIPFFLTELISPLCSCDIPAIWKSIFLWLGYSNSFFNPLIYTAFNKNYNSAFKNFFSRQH
PolyA inh: blocks polyadenylation in yeast reporter cells; S. cerevisiae SKY197-pL101 polyadenylation reporter, beta-gal luminescence; efflux-impaired pdr1/pdr3 knockout yeast; score 100 = 6 SD above DMSO; activity score, % at 12 µM; 300,000 tested, 0.02% active; AID 1875;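 active = lowest replicate activity score at least 50, where 100 means six control SD above control mean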;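 also: yeast exposed to compound for 9 h at 30 °C; higher score means more reporter readthrough which indicates perturbed polyadenylation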
NALP1 yeast inh: blocks the NALP1 inflammasome reconstituted in yeast; AID 2071; 280,000 tested, 0.61% active; inhibition, % at 10 µM; S. cerevisiae NALP1/ASC/caspase-1 growth, X-gal OD620, 72 h; in the data active = inhibition mostly above about 24%, no sharp cut-off; inactive = mostly below about 32%
HTR5A inv ag: HTR5A inverse agonism, opioid heterodimer counter-screen. P47898. HTR5A cell line, luminescence. inhibition, % at 9.3 µM. 340,000 tested, 0.083% active; in the data active = inhibition mostly above about 23%, no sharp cut-off; inactive = mostly below about 18%;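 also: 0% = cells with DMSO and 100% = no-cell wells with DMSO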
OPRM1-OPRD1 inv: inverse agonists of human mu-delta opioid receptor heterodimerization; P35372+P41143; cell-based MOR-DOR heterodimer luminescence, inverse agonism; inhibition, % at 9.3 µM; 340,000 tested, 0.21% active; AID 504357; in the data active = inhibition above about 22%, passing the limit was not always enough;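 also: 0% = cells with DMSO and 100% = wells without cells with DMSO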
OPRM1-OPRD1 ag: OPRM1-OPRD1 heterodimerization agonism; P35372+P41143; cells, luminescence; activation, % at 9.3 µM; 340,000 tested, 0.3% active; AID 504326; in the data active = activation above about 18%;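 also: 0% = vehicle-treated cells and 100% = reference agonist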
OPRM1-D1 inv cf: confirmation of human OPRM1-OPRD1 heterodimerization inverse agonists. shares compounds with OPRM1-OPRD1 inv. cells expressing OPRM1/OPRD1 heterodimer, luminescence. inhibition, % at 9.3 µM. 580 tested, 20% active. AID 504900; in the data active = inhibition above about 32%;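 also: 0% = cells with DMSO and 100% = wells lacking cells with DMSO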
HTR5A inv ctr2: inverse agonist of human HTR5A in OPRM1-OPRD1 counter-screen; inhibition, % at 9.3 µM; HTR5A-expressing cells, luminescence, inverse agonism; shares compounds with OPRM1-OPRD1 inv; 580 tested, under 10 active; call rule not given here;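 also: 0% = cells with DMSO and 100% = no-cell wells with DMSO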
* = called active by the depositor; i = inactive; . = no result given. Shown are actives, neighbours in structure and some others; about 1.6% of the full set was active somewhere.

SMILES | HTR5A ag | PolyA inh | NALP1 yeast inh | HTR5A inv ag | OPRM1-OPRD1 inv | OPRM1-OPRD1 ag | OPRM1-D1 inv cf | HTR5A inv ctr2
CCN(CC)C(=O)[C@H]1C[C@H](CC(=O)NCC23CC4CC(CC(C4)C2)C3)C(=O)N2CCc3c([nH]c4ccc(Cl)cc34)[C@]12C | 3 | . | . | -12 | -5 | 1 | . | .
O=C(O)CCCCCNCc1ccncc1 | -1 | 11 | 16 | 2 | 11 | -2 | . | .
O=C(NCc1ccccc1)c1nc(S(=O)(=O)Cc2ccccc2)ncc1Cl | -8 | -23 | 4 | 25 | 35* | -6 | 8 | 4
CCCc1ccc(C(=O)NNc2ccc(F)cc2)cc1 | 2 | -14 | 10 | 10 | 44* | -9 | 29 | 6
Cc1cc(C(=O)NNc2ccc(Cl)cc2)no1 | 3 | -31 | 10 | 12 | 35* | -7 | 23 | 9
O=C(CN1C(=O)C2CC=CCC2C1=O)OCC(=O)c1ccc(Cl)c([N+](=O)[O-])c1 (stereo unspecified) | -5 | 3 | 9 | 38* | 89* | -16 | 59* | 21
Cc1cc(O)c(/C=N/Nc2ccc(Cl)cc2)c(=O)o1 | -1 | -25 | 9 | 3 | 46* | -9 | -5 | -3
O=C(CC1CCCC1)NNC(=O)c1ccc(Br)cc1 | 6 | . | . | 14 | 8 | -2 | . | .
CC(=O)c1cccc(N=C2C(=O)Nc3ccccc32)c1 | -1 | -20 | -15 | 21 | 59* | -9 | 37* | 4
O=C(ONC1=NCCCCC1)c1c(F)cccc1F | 5 | -6 | 36 | -27 | -16 | 3 | . | .
COc1ccc([C@@H]2C[C@@H](c3ccccc3)Oc3c(C)ccc(C(C)C)c32)cc1 | . | 2 | . | . | . | . | . | .
Cc1cc(C)n(CC(O)Cn2c3ccc(Cl)cc3c3cc(Cl)ccc32)c(=O)n1 (stereo unspecified) | 6 | 3 | 19 | 15 | 8 | -1 | . | .
COc1ccc(-c2[nH]n(-c3ccc([N+](=O)[O-])cc3)c(=O)c2C=NCc2ccccc2)cc1 | -3 | -17 | 26 | 8 | 3 | 0 | . | .
CCc1nc(N)nc(N)c1-c1ccc(Cl)c(N=[N+]=[N-])c1 | 2 | . | . | -7 | 19 | -4 | . | .
N/C(=N\OC(=O)c1ccc2ccccc2c1)c1ccncc1 | 5 | 10 | -11 | -14 | -85 | 12 | . | .
CC(C)(C)c1cc(C(=O)NCC(=O)OCC(=O)c2cccc([N+](=O)[O-])c2)cc(C(C)(C)C)c1 | -3 | 15 | 20 | 11 | 46* | -9 | 37* | 52*
FC(F)(F)c1cnc(NNC(=S)Nc2cccnc2)c(Cl)c1 | -7 | . | 0 | 29 | 66* | -12 | 45* | 42
O=C(CN1C(=O)C(=O)c2ccccc21)c1ccc(Cl)cc1 | 1 | 6 | 0 | 1 | 46* | -8 | -79 | -9
O=C(/C=C/c1ccccc1)NNc1ccc(Cl)cc1 | -5 | -69 | 7 | 14 | 31* | -6 | 11 | -7
CC1CCN(C(=O)CN2C(=O)C(=O)c3ccccc32)CC1 | 0 | 14 | 5 | 1 | 29* | -5 | 13 | 5
Cc1ccc(CSc2nnc3c(n2)OC2(Nc4ccccc4-3)C(=O)Nc3ccc(F)cc32)cc1 (stereo unspecified) | -2 | -13 | 16 | 5 | 79* | -14 | 70* | 8
COc1ccc(CC(=O)Nc2cccc(-c3nnc(-c4cccc(C)c4)o3)c2)cc1OC | -11 | -13 | 5 | -26 | -4 | 1 | . | .
CCCC(=O)OCCNc1cc(Sc2nc3ccccc3[nH]2)c2nonc2c1[N+](=O)[O-] | -8 | 13 | 33 | 18 | 35* | -8 | 26 | -4
Cc1ccc2c(c1)C(=O)C(=O)N2CC(=O)Nc1ccc(N2CCOCC2)cc1 | -3 | 12 | 15 | 8 | 32* | -6 | 37* | 2
O=C(NNc1ccc(Cl)cc1)c1sccc1Cl | -5 | -32 | 12 | 10 | 47* | -9 | 1 | 13
SMILES | HTR5A ag | PolyA inh | NALP1 yeast inh | HTR5A inv ag | OPRM1-OPRD1 inv | OPRM1-OPRD1 ag | OPRM1-D1 inv cf | HTR5A inv ctr2
CCn1c(C)nc2cc(C(=O)N/N=C/c3cccc(OC)c3O)ccc21 | 7 | -1 | 1 | -20 | 12 | -2 | . | .
CN1C(=O)c2cccc3c(S(=O)(=O)Nc4ccccn4)ccc1c23 | 1 | 14 | 5 | -2 | 9 | -2 | . | .
CCCCn1c(N)c(N(CCOC)C(=O)c2cc(S(=O)(=O)N3CCOCC3)ccc2Cl)c(=O)[nH]c1=O | -8 | . | . | 19 | 8 | -2 | . | .
Cc1oc(-c2cccs2)nc1CN1CCN(CC(C)C)C(CCO)C1 (stereo unspecified) | 4 | 14 | 2 | -11 | -35 | 5 | . | .
O=c1c2cc(Br)ccc2[nH]c(=S)n1Cc1ccccn1 | -1 | -9 | 3 | 2 | 64* | -11 | -93 | -20
O=C(N/N=C/c1c[nH]c2ccccc12)c1ccccc1 | 1 | 2 | . | -24 | 6 | -1 | . | .
COc1ccc(CNc2ncc(-c3cccc([N+](=O)[O-])c3)n2C)c(OC)c1OC | -4 | -6 | -4 | -17 | 3 | -1 | . | .
N#CCC(=O)Nc1ccc(C(=O)Nc2cccc(S(N)(=O)=O)c2)cc1 | 2 | 10 | 6 | -12 | 6 | -1 | . | .
O=C(Nc1c(C(=O)O)[nH]c2ccccc12)NC1CCCCC1 | 1 | 14 | -8 | 4 | 32* | -7 | -74 | -7
COc1ccc(S(=O)(=O)N2CCC3(CC2)OCCN3S(=O)(=O)c2ccc(OC)cc2)cc1 | 5 | -3 | . | 1 | -11 | 2 | . | .
CCC1(C)Cc2ccccc2-c2nc(NCCCO)[nH]c(=O)c21 (stereo unspecified) | 0 | -8 | 0 | 0 | 5 | -1 | . | .
CCCCC(=O)NC(=S)Nc1nnn(CCC)n1 | -7 | -1 | 2 | 30 | 37* | -8 | 22 | -7
CN1C(=O)C(O)(CC(=O)c2ccccn2)c2cc(Br)ccc21 (stereo unspecified) | 3 | -4 | 27 | 17 | 74* | -13 | i | -11
O=C(Cc1ccccc1)NCC(=O)OCC(=O)c1cccc([N+](=O)[O-])c1 | -8 | -5 | 29 | 19 | 64* | -13 | 58* | 8
CN(C1=C(NC(=O)c2ccc(Cl)cc2)C(=O)c2ccccc2C1=O)c1ccccc1 | -2 | -23 | 34 | 19 | 39* | -6 | -19 | -9
Cc1cc(C)nc(SCc2csc(-c3ccccc3)n2)n1 | 3 | 4 | 22 | 17 | -47 | 8 | . | .
CCN(CC)C(=O)CN1C(=O)C(=O)c2ccccc21 | -1 | 13 | -5 | 3 | 38* | -8 | 14 | 8
C[n+]1c2n(c3ccccc31)N=C(c1cc(C(C)(C)C)c(O)c(C(C)(C)C)c1)CS2 | -1 | -17 | 5 | 19 | 32* | -6 | 51* | 16
Cc1ccc(OCC(=O)NS(=O)(=O)c2ccc(Cl)cc2)cc1 | 6 | -13 | 10 | 4 | 10 | -2 | . | .

Source: PubChem (several laboratories)
